# An excerpt weighted towards active compounds, which were near 11% of everything screened.
# Luciferase inh: inhibitors of firefly (Photinus pyralis) luciferase; purified P. pyralis luciferase, luminescence, biochemical; Potency, µM (doses to about 115 µM), usual class: inhibitors; 76,000 tested, 2.5% active; further: nearly all actives have a fitted effect of over 65% in size
# Target sequence (P08659 whole entry, looked up): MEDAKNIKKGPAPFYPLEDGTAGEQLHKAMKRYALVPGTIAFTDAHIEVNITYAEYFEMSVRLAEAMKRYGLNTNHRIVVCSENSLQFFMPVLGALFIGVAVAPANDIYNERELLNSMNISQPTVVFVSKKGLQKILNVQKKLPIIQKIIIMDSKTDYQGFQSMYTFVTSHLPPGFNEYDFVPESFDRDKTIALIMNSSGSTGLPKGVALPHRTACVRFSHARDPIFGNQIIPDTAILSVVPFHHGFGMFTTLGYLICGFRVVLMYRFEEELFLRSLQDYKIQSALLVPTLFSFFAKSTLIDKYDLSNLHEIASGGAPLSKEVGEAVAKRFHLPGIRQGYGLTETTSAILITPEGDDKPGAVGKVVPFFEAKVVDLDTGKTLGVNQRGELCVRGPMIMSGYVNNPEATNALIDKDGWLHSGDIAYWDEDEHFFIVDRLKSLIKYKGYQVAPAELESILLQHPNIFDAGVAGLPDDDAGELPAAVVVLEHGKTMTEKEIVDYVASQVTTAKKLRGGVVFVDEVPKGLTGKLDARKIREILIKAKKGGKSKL
#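 Purified P. pyralis luciferase (10nM final) in 50mM Tris acetate pH 7.5, 10mM Mg acetate, 0.01% Tween-20, 0.05% BSA with 10uM D-luciferin and 10uM ATP. Compounds titrated qHTS. Luminescence imaged on CCD.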
# 3T3 cytotox: NIH 3T3 cell cytotoxicity. NIH 3T3 viability, CellTiter-Glo ATP luminescence, 48-72 h. Potency, µM (top dose mostly 96.7 µM), without a hit: at the highest dose activity change, negative = cytotoxicity, hits mostly inhibitors. 94,000 tested, 4.3% active; further: nearly all actives have a fitted effect of over 55% in size
#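 Mouse fibroblast NIH 3T3 cells, 400 per well, received compound via pintool and were incubated for 48 or 72 hr prior to CellTiter-Glo ATP luminescence measurement.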
# hNpr1 antagonist: antagonists of human natriuretic peptide receptor Npr1; 76,000 tested, 1.6% active; P16066; Potency, µM (titrated, usually from 46.3 µM), inactives show at the highest dose activity change, negative = inhibition, actives largely listed as inhibitors; HEK293 hNpr1 GloSensor cGMP, ANP-stimulated luminescence; calls by dose curve; further: nearly all actives have a fitted effect of over 60% in size
#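 HEK293 cells stably expressing human Npr1 and cGMP GloSensor pGS-40F, loaded 2 h with 2% GloSensor reagent, given compound 30 min at room temperature. Luminescence read before and 20 min after 0.1 nM hNppA.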
# HEK cytotox: cytotoxic compounds in HEK 293 cells. AID 1345083. 94,000 tested, 6.6% active. HEK 293 viability, ATP luminescence (CellTiter-Glo), 48-72 h. Potency, µM (series often up to 115 µM), for the others: at the top dose activity change, negative = cytotoxicity, most hits filed as inhibitors; further: nearly all actives have a fitted effect of over 60% in size
#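 CellTiter-Glo luminescence (cellular ATP) was read after 48 or 72 hr of compound exposure at 37 degree Celsius. Cells were HEK 293 plated at 250 cells/well.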
# * marks the source's active call; other numbers are inactive results; i = inactive; ? = inconclusive; nt = no result given; ! = a repeat was not active; [ ] = dose if it differs, or a comment. Unless noted, the call rests on the fitted dose curve; in most records, active means well fitted curve in the direction sought with a large enough effect; inconclusive means small, poorly fitted or top-dose-only effect, or another doubt; inactive means no such curve, though single readings can be large; an effect the other way counts as inactive or inconclusive. On the % scale 0 is the no-effect control and ±100 the full control effect; potency means the concentration at half of the fitted maximal effect.
SMILES,Luciferase inh,3T3 cytotox,hNpr1 antagonist,HEK cytotox
COc1ccccc1CCC(=O)Nc1cccc(-c2nnc3n2CCCC3)c1,i,-22%,-1%,?
O=C(c1cccs1)N1CCc2[nH]nc(-c3cccc(F)c3)c2C1,i,?,-13%,28µM*
CN1c2cc(C(=O)NCc3ccc(F)cc3)ccc2C(=O)N2CCCCCC21 (centres undefined),i,-24%,-20%,?
CCCNc1cc(N2CCC(CCC(=O)Nc3cccc(C)c3)CC2)ncn1,20µM*,0%,-23%,i
CC(C)c1ccc(CC(=O)N2CCCc3ncc(C(=O)Nc4ccn(C)n4)cc32)cc1,i,?,-2%[70.6 µM],89µM*
O=C(NCc1ccc2c(c1)OCO2)C1CCN(c2nccc(Nc3ccccc3Cl)n2)CC1,nt,35µM*,nt,28µM*
CC(C)c1ccc(CC(=O)N2CCCc3ncc(C(=O)Nc4cccc(C(F)(F)F)c4)cc32)cc1,i,?,-27%,32µM*
COc1cc(NC(=S)N[C@H]2CO[C@H]3[C@@H]2OC[C@H]3OC(=O)Nc2ccccc2)cc(OC)c1,i,-18%,-13%,-12%
O=C(Nc1cccnc1)[C@@H]1C[C@H](c2ccc(F)cc2)N(Cc2ccccc2Cl)C1,i,45µM*,-24%[70.6 µM],40µM*
CC1(c2ccccc2)N(Cc2ccccc2)C(=O)OC12CCN(Cc1c[nH]c3ccccc13)CC2 (centres undefined),i,22µM*,?,28µM*
O=C(c1ccc(F)cc1)N1CCN(c2nccc(Nc3ccccc3F)n2)CC1,nt,32µM*,nt,40µM*
Cc1ccc(Nc2ccnc(N3CCCC(C(=O)NCCc4ccc(F)cc4)C3)n2)cc1 (centres undefined),nt,32µM*,nt,32µM*
CN(Cc1cc(-c2cccs2)n[nH]1)C[C@@H]1CCCN2CCCC[C@H]12,i,3%,2%,-17%
N#Cc1ccc(S(=O)(=O)N2CCCCCNC(=O)CC2c2ccccc2)cc1 (centres undefined),i,-3%,-3%,-15%
CCc1nc2c(c(-c3ccc(Cl)cc3)n1)CN(C(=O)OC)CC2,i,?,-12%[70.6 µM],-20%[172 µM]
O=C(CCN1c2ccccc2Sc2ccccc21)N1CCCC(c2nc(C3CCOCC3)no2)C1 (centres undefined),i,?,-25%,40µM*
Cc1cc(-c2nccc3c(=O)cc(N(C)c4ccccc4)oc23)ccn1,i,10µM*,-1%[70.6 µM],?
O=C(c1ccncc1)N1CCC(Oc2ccccc2-c2nc(-c3ccccc3)no2)C1 (centres undefined),?,?,1%,40µM*
CC(C)CN(Cc1cccnc1)C1CN(C(=O)NCc2ccc(F)cc2)C1,i,-6%,-2%,0%
COc1cccc(C(O)c2nc(C(=O)Nc3ccc4c(c3)NC(=O)CO4)c(C)o2)c1 (centres undefined),63µM*,?,-4%[70.6 µM],89µM*
O=C(C1CCN([S+](=O)([O-])c2cccc(C(F)(F)F)c2)CC1)N1CCC(c2nc3ccncc3[nH]2)C1 (centres undefined),nt,-3%,nt,-7%
Clc1ccccc1CNC1(Cc2cc(-c3ccccc3)on2)COC1,i,?,-14%[70.6 µM],112µM*
Cc1ccccc1N1CCCN(Cc2cccc(CCN)c2)CC1,i,?,-4%,28µM*
CCOC(=O)c1ccc(NC(=O)N2Cc3[nH]cnc3C[C@H]2c2nc(-c3ccc(OC(F)(F)F)cc3)no2)cc1,?,25µM*,-16%,?
CN1CC(=O)N(C2CNC2)Cc2c(NCC3CC3)ncnc21,nt,0%[138 µM],nt,4%[172 µM]
SMILES,Luciferase inh,3T3 cytotox,hNpr1 antagonist,HEK cytotox
CCOCCCNc1ncnc2c1CN(C1CCNC1)C(=O)CN2C (centres undefined),nt,4%,nt,i
O=C(NC1CCN(Cc2cccc(-c3cccs3)c2)CC1)c1ccccc1,nt,-31%,nt,35µM*!
CC1=NS(=O)(=O)N(Cc2ccccc2)C=C1C(=O)OCc1nc(-c2ccc(F)cc2)no1,i,?,-30%,?
O=C(NCC1CC1)c1ccc2nnc(-c3ccoc3)n2c1,nt,-8%[138 µM],nt,5%[172 µM]
CCC1=C(C(=O)OC)C(c2ccc(C)cc2C)N2C(CC(=O)N3CCCC3)=CSC2=N1 (centres undefined),i,-31%,?,?
CC1(C(=O)NC2CC2)CCc2cnc(Nc3ccccc3)nc21 (centres undefined),i,28µM*,?,40µM*
Cc1nc2c(c(-c3ccc(Cl)cc3)n1)CCN([S+](C)(=O)[O-])CC2,i,-28%,2%,-1%
CC(C)C[C@@H]1N[C@H](C(=O)NCc2ccccc2Cl)Cc2c[nH]c3cccc1c23,i,32µM*,-20%[70.6 µM],28µM*
CN(C)CCNC(=O)c1nc2nc(-c3ccccc3)c(Cl)cc2n1C,i,?,-1%[70.6 µM],-24%[172 µM]
CC(C)Oc1cc(-c2ccc(C(C)N3CCOCC3)cc2)nc(N)n1 (centres undefined),35µM*,?,1%,?
O=S(=O)(Cc1ccccc1)N1CCC(Oc2ccc(-c3noc(C4CC4)n3)cc2)C1 (centres undefined),i,?,?,40µM*
Cc1ccccc1-n1cc(-c2ccnc(NC(C)Cc3ccncc3)n2)cn1 (centres undefined),i,?,?,35µM*
CC(C)CCNC(=O)C1CC(=O)N(c2n[nH]c3cc(Br)ccc23)C1 (centres undefined),i,-1%,0%,4%
COc1ccc(-c2cc(N3CCCN(C(=O)c4ccc(C(C)(C)C)cc4)CC3)n[nH]2)cc1,i,?,-1%,40µM*
CN1CC(=O)N(C2CCC2)Cc2c1ncnc2N1CCC(Cc2ccccc2)CC1,i,45µM*,-11%,?
COc1ccc(C)cc1NC(=O)COc1ccc(-c2nnc3n2CCCC3)cc1,i,?,1%,?
CNC(=O)c1cc(C2CC2)nc2c1c(C1CCN([S+](=O)([O-])c3ccc(C)cc3)C1)nn2C (centres undefined),nt,-25%,nt,?
COc1ccc(C(=O)NC2CCN(Cc3cccc(-c4cccc(C)c4)c3)CC2)cc1,nt,?,nt,35µM*
COc1cccc(-c2ccccc2NC(=O)C2CCN(CC=C(C)C)CC2)c1,i,20µM*,4%,?
O=C(Cc1ccc(F)cc1)N1CCC2(CC1)CCN(CCc1ccccc1)c1ccccc1O2,i,?,21%,45µM*
O=C1COCC2(CN1Cc1cccc(OC(F)(F)F)c1)CN(c1ccccn1)C2,i,-16%[138 µM],-2%[70.6 µM],?
Cc1noc(C)c1-c1cc2cc(CN(C)C)oc2c(NCc2ccccc2)n1,i,?,2%[70.6 µM],?
COc1ccccc1C(=O)N1CCC(n2cc(-c3nc(-c4ccccc4)no3)nn2)C1 (centres undefined),32µM*,?,13µM*,28µM*
CC1=C(C(=O)NC(C)(C)C)C(c2ccc(Cl)cc2)N2C(CC(=O)N3CCCC3)=CSC2=N1 (centres undefined),i,45µM*,-17%,?
CC1=C(C(=O)Nc2ccccc2)C(c2cc(C)ccc2C)N2C(CC(=O)NC(C)C)=CSC2=N1 (centres undefined),i,?,-26%,40µM*

# Source: PubChem (National Center for Advancing Translational Sciences (NCATS))
